The values below come from PubChem BioAssay (Tox21).

A short description of assay [1]: qHTS assay for small molecules that induce genotoxicity in human embryonic kidney cells expressing luciferase-tagged ATAD5 (AID 651632). Also: nearly all actives have a fitted effect of over 15% in size. In outline:
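Luminescent reporter readout, HEK293T ATAD5-luc line: 16 hr drug exposure (37C, 5% CO2) followed by Amplite, 30 min RT.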
In general terms: qHTS replaces the single test concentration by a dilution series.

The nature of assay [2]: qHTS assay to test for compound auto fluorescence at 590 nm (red) in HepG2 cells (AID 720674). The essentials:
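We screened compounds on adherent HepG2 cells, incubating them for an hour at 37 C in 5% CO2 before reading emission at 590 nm under 540 nm excitation; values reflect equivalence to Rose Bengal sodium fluorescence.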

Assay [3] in a line: qHTS assay to test for compound auto fluorescence at 535 nm (green) in HepG2 cells (AID 720675).
A short description of assay [4]: qHTS assay to test for compound auto fluorescence at 460 nm (blue) in HEK293 cells (AID 720678). In outline:
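Blue read-out at excitation 405 nm and emission 460 nm follows overnight compound exposure of HEK293 cells at 37C in 5% CO2. Activity is given as auto fluorescence equivalency to triamterene.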

Assay [5] in a line: qHTS assay to test for compound auto fluorescence at 590 nm (red) in HEK293 cells (AID 720679). In outline:
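Red channel, Ex/Em 540/590nm; signal expressed as equivalency to Rose Bengal sodium. HEK293, 2,000 cells/well, 10% dialyzed FBS; 23 nL compound pinned after 4-5 hr attachment; overnight 37C/5% CO2 before reading.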

The nature of assay [6]: qHTS assay to test for compound auto fluorescence at 535 nm (green) in HEK293 cells (AID 720680).
Assay [7] in a line: qHTS assay to test for compound auto fluorescence at 460 nm (blue) in HEK293 cell free culture (AID 720681). In outline: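 Blue fluorescence (Ex 405/Em 460 nm, triamterene-equivalent) was read immediately after pin transfer of compound or DMSO into medium (DMEM, 10% FBS) without cells.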
A short description of assay [8]: qHTS assay to test for compound auto fluorescence at 535 nm (green) in HEK293 cell free culture (AID 720682). In outline:
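Compounds were pin-transferred into cell-free DMEM with 10% FBS, and green fluorescence was read at excitation 485 nm and emission 535 nm. Intensities were expressed as fluorescein-equivalent values.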

Assay [9] can be described thus: qHTS assay to test for compound auto fluorescence at 590 nm (red) in HEK293 cell free culture (AID 720683). The essentials: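 Red-channel autofluorescence of compounds in culture medium (DMEM, 10% FBS), no cells, measured at 540/590 nm. Rose Bengal sodium is the reference fluorophore for equivalence.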
A short description of assay [10]: qHTS assay to test for compound auto fluorescence at 590 nm (red) in HepG2 cell free culture (AID 720684). In outline:
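Plate contents were MEM with 10% FBS plus test compound or DMSO, no cells. Fluorescence was recorded with 540 nm excitation and 590 nm emission.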

A short description of assay [11]: qHTS assay to test for compound auto fluorescence at 460 nm (blue) in HepG2 cell free culture (AID 720685). In outline: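 Compound (23 nL) or DMSO pinned into cell-free MEM with 10% FBS; blue fluorescence read at 405/460 nm excitation/emission, expressed as auto-fluorescence equivalency to triamterene.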
The nature of assay [12]: qHTS assay to test for compound auto fluorescence at 535 nm (green) in HepG2 cell free culture (AID 720686).
A short description of assay [13]: qHTS assay to test for compound auto fluorescence at 460 nm (blue) in HepG2 cells (AID 720687). In outline: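 Blue-channel autofluorescence (Ex/Em 405/460 nm, triamterene-equivalent) was measured after 1 hr compound exposure at 37 C, 5% CO2. Cells were HepG2, plated overnight at 37 C in MEM plus 10% FBS.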
Assay [14] concerns the target Glucocorticoid receptor (Homo sapiens) (UniProt P04150). As to the kind of experiment: qHTS assay to identify small molecule agonists of the glucocorticoid receptor (GR) signaling pathway (AID 720691; active = well fitted activation curve with a large enough effect in the signal ratio in the repeat runs, not every such curve was filed as active; the % refers to the signal ratio). In outline: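 qHTS in GR-bla HeLa cells: 4 h settling at 37 C/5% CO2, 18 h compound incubation at 37 C, 2 h LiveBLAzer B/G FRET substrate at room temperature, fluorescence intensity measured.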

For assay [15] the target is unchanged. As to the kind of experiment: qHTS assay to identify small molecule antagonists of the glucocorticoid receptor (GR) signaling pathway (AID 720692; active = well fitted inhibition curve with a large enough effect in the signal ratio in the repeat runs, not every such curve was filed as active; the % refers to the signal ratio; also: potency is read from the fitted curve at half-maximal effect). In outline:
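Inhibition of glucocorticoid signalling is measured in HeLa cells with a GRE-controlled beta-lactamase reporter; cells are co-treated with compound and 5 nM dexamethasone (final) for 18 h before FRET substrate readout.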

Assay [16] in a line: qHTS assay for small molecules that induce genotoxicity in human embryonic kidney cells expressing luciferase-tagged ATAD5 - cell viability (AID 651634; calls by dose curve; also: nearly all actives have a fitted effect of over 25% in size). The essentials:
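Viability read: CellTiter-Fluor fluorescence, 30 min at 37C. Cells: HEK293T, luciferase-tagged ATAD5. Exposure: 15.5 hr, 37C, 5% CO2, compound or DMSO vehicle.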

Assay [17] in a line: qHTS assay for small molecule disruptors of the mitochondrial membrane potential - cell viability (AID 720634; calls by dose curve; also: nearly all actives have a fitted effect of over 20% in size; also: potency is read from the fitted curve at half-maximal effect). In outline: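 HepG2, 1 hr compound, 37 C. ATP luminescence via CellTiter-Glo, 30 min RT, same well as m-MPI.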
Assay [18] is described as follows: qHTS assay for small molecule disruptors of the mitochondrial membrane potential (AID 720635). Also: potency is read from the fitted curve at half-maximal effect. The essentials: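 Mitochondrial membrane potential tracked with Mito-MPS dye, red aggregates (ex 540/em 590 nm) against green monomers (ex 490/em 535 nm). Compound treatment 1 hr at 37C, dye 30 min in HepG2.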

Results filed as inconclusive are left out. The source made the active and inactive calls. Unless noted, calls follow the shape of the dose curve; as a rule, active = well fitted curve in the direction sought with a large enough effect in the repeat runs; inconclusive = weak or mixed curves; inactive = no such curve, though single readings can be large; an effect the other way counts as inactive or inconclusive.

Sequence of Glucocorticoid receptor (Homo sapiens) (P04150 whole entry, looked up): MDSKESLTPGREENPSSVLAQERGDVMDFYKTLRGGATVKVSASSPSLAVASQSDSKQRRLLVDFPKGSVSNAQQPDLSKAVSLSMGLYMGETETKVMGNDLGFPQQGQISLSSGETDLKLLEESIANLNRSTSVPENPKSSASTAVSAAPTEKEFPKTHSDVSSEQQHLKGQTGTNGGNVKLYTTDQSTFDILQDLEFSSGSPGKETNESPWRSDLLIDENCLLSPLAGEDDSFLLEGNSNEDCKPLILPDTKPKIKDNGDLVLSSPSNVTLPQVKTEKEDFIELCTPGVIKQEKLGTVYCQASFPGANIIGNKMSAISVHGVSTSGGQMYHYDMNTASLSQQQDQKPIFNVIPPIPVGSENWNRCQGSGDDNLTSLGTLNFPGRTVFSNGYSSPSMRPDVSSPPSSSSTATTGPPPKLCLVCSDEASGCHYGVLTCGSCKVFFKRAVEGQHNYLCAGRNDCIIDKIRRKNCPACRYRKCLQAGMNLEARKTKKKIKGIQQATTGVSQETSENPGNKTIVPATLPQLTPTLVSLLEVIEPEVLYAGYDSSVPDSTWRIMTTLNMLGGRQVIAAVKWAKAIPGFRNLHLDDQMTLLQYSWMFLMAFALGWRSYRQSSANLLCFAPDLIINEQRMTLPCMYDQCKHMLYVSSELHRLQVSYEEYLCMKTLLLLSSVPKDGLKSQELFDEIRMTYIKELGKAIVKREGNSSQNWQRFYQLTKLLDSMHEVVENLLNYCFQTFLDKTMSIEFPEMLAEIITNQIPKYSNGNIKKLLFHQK

Turning to `CC(C)[N+](=O)[O-]`, the Potency entry in assay [1] and in assay [15] was “inactive” throughout. Besides, the compound was classed as inactive in assay [2], in assay [3], in assay [4], in [5], in assay [6] and in assay [7]. Moreover, the call in [8], in [9], in assay [10], in [11], in assay [12] and in assay [13] was inactive. The compound was called inactive in assay [14].
With `O=S(=O)(O)C(F)(F)C(F)(F)C(F)(F)C(F)(F)C(F)(F)C(F)(F)F`, the Potency entry in assay [1], in [16] and in [17] was “inactive” in each case. In addition, the compound was classed as inactive in [2], in assay [3], in assay [4], in assay [5], in assay [7] and in [8]. Also, the compound was classed as inactive in assay [9], in assay [10], in assay [11], in [12], in assay [13] and in assay [14].
Turning to `C=CCC1=C(C)[C@@H](OC(=O)[C@@H]2[C@@H](C=C(C)C)C2(C)C)CC1=O`, the Potency result in [1] and in assay [16] was “inactive” in each case. For the same compound, the Potency in assay [17] was 61.1 µM (active); in [18], 15.4 µM (active); in assay [15] it was 49 µM (active). Also, the compound was classed as inactive in assay [2], in assay [3], in assay [4], in [5], in assay [6] and in [7]. Further, the result in assay [8], in assay [9], in assay [10], in assay [12], in assay [13] and in assay [14] was inactive.
As to `CNC(=O)Oc1cccc(C(C)C)c1`, the Potency entry in assay [16], in assay [17] and in assay [15] was “inactive” throughout. For the same compound, the compound was called inactive in [2], in assay [3], in [4], in assay [5], in assay [6] and in assay [7]. Further, the call in [9], in assay [10], in assay [13] and in [14] was inactive.
`CC1(C)COP(Oc2ccccc2)OC1`: the Potency result in assay [1], in assay [16], in [17] and in assay [18] was “inactive” throughout. Also, the result in assay [2], in [3], in assay [5], in assay [6], in assay [7] and in [8] was inactive. Also, the compound was called inactive in assay [9], in assay [10], in assay [11], in assay [12], in [13] and in [14].
With `Cc1ncsc1CCCl`, the Potency entry in [1] and in assay [16] was “inactive” in each case. The compound was called inactive in assay [2], in assay [3], in assay [4], in assay [5], in [7] and in [9]. The outcome in assay [10], in assay [13] and in assay [14] was inactive.
Take `CC(C)CC(N(C)C)C1(c2ccc(Cl)cc2)CCC1` (stereo unspecified): the Potency result in [1], in assay [16] and in assay [15] was “inactive” in each case. For the same compound, the result in [2], in assay [3], in assay [4], in assay [5], in assay [7] and in [8] was inactive. Also, the compound was called inactive in [9], in assay [10], in [11], in [12], in [13] and in assay [14].
For the compound `N#CC(CCc1ccc(Cl)cc1)(Cn1cncn1)c1ccccc1` (stereo unspecified), the Potency result in assay [1] and in assay [17] was “inactive” throughout. Besides, in assay [18], the Potency is 48.6 µM (active). Moreover, the result in [2], in [3], in assay [4], in [5], in [6] and in [7] was inactive. Moreover, the result in assay [8], in assay [9], in assay [10], in [11], in [12] and in assay [13] was inactive.
In the case of `CCCSP(=O)(OCC)Oc1ccc(Br)cc1Cl` (stereo unspecified), in [1], the Potency entry is “inactive”. Further, the Potency is 16.7 µM (active) in assay [17] and 1.05 µM (active) in assay [18]. For the same compound, the result in assay [2], in [3], in assay [4], in [5], in assay [6] and in assay [7] was inactive. For the same compound, the outcome in assay [8], in assay [9], in assay [10], in assay [11] and in assay [13] was inactive.
